Source: PubChem BioAssay (National Center for Advancing Translational Sciences (NCATS))
Tau ThT inhib: tau fibrillization inhibition (ThT binding). P10636. recombinant tau K18 P301L, heparin-induced fibrillization, ThT fluorescence. Potency, µM (highest dose often 57.4 µM), without a hit: at the top dose activity, negative = inhibition, most hits filed as inhibitors. 2.1% of 270,000 active. AID 1460; also: nearly all actives have a fitted effect of over 55% in size
Target sequence (P10636 561-689 P618L limits assumed): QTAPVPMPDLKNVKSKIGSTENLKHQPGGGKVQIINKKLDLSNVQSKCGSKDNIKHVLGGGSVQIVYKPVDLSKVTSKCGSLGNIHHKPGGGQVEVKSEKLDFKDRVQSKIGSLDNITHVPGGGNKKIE
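Using a mix of unlabeled (15 uM) and Alexa 594-labeled (0.24 uM) tau K18 P301L, heparin-triggered fibrillization over 6 hr at 37 C was scored by ThT fluorescence.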
Tau fluor cs: counter-screen for tau fibril formation inhibitors; tau K18 P301L Alexa594 fluorescence, heparin fibrillization; Potency, µM (top dose mostly 57.7 µM), for inactives: at the top dose activity change, negative = decrease; 0.93% of 280,000 active; AID 1463; also: nearly all actives have a fitted effect of over 55% in size
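Human tau K18 P301L (15 uM unlabeled, 0.24 uM Alexa 594-labeled) in 100 mM sodium acetate pH 7 with 20 uM heparin, 6 hr at 37 C. ThT 30 uM added, 1 hr ambient; Alexa 594 FP and total fluorescence read at 555/632 nm.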
TRb-SRC2 inh: TRbeta-SRC2 interaction inhibition; TRbeta-SRC2 peptide binding, fluorescence polarization; receptor liganded with 1 µM T3; AID 1469; Potency, µM (highest dose often 106 µM), for the others: top-dose activity change, negative = inhibition, most hits filed as inhibitors; 0.065% of 280,000 active; P10828;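 also: plate controls were bound peptide for no effect and peptide without receptor for full effect; nearly all actives have a fitted effect of over 50% in size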
Target sequence (P10828 whole entry, looked up): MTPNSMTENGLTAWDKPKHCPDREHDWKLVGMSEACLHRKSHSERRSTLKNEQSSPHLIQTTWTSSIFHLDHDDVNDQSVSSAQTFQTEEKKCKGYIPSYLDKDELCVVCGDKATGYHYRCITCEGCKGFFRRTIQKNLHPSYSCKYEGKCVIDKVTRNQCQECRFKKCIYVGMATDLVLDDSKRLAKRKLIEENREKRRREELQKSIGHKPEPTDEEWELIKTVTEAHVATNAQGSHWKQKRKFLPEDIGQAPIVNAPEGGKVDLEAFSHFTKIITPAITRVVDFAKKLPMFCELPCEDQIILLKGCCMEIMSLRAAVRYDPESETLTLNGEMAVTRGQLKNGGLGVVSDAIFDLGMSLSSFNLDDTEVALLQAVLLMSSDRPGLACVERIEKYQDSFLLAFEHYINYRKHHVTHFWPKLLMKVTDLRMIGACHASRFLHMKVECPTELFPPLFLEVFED
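Fluorescence polarization of 20 nM Texas Red SRC2 peptide with 0.6 uM human TRb ligand-binding domain, in Tris buffer with 1uM T3 and 5% DMSO. Incubated 5 hr ambient; normalized to unbound and bound controls.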
Tau FP inhib: inhibitors of human tau fibril formation | Potency, µM (titrated, usually from 57.7 µM), for inactives: top-dose activity, negative = inhibition, actives largely listed as inhibitors | 0.39% of 280,000 active | K18 P301L tau heparin fibrillization, Alexa594 FP, 6 h | P10636; also: nearly all actives have a fitted effect of over 55% in size
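Recombinant K18 P301L […], labeled with Alexa 594 at 0.24 uM over 15 uM unlabeled; heparin inducer 20 uM final; 37 C, 6 hr; FP endpoint.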
TexasRed fluor: counter-screen for TRb-SRC2 inhibitors: fluorescence interference; AID 1479; 0.29% of 280,000 active; TRb/SRC2 Texas Red total fluorescence interference; Potency, µM (series often up to 106 µM), without a hit: at the highest dose fluorescence change, negative = quenching; active = well fitted curve in either direction with a large enough effect; inconclusive = small, poorly fitted or top-dose-only effect
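Human TRβ ligand-binding domain (0.6 uM) and Texas Red SRC2 peptide (20 nM) in Tris buffer with 1 uM T3 and 5% DMSO were incubated with pinned compound for 5 hr at ambient temperature. Total fluorescence was computed as S + 2P (555/632 nm).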
An asterisk follows results filed as active; ? = inconclusive; nt = no result given; ! = repeats disagree; [ ] = remark or other dose. An excerpt weighted towards active compounds, which were near 3% of everything screened. Unless noted, calls follow the shape of the dose curve; as a rule, active = well fitted curve in the direction sought with a large enough effect; inconclusive = small, poorly fitted or top-dose-only effect, or another doubt; inactive = no such curve, though single readings can be large; an effect the other way counts as inactive or inconclusive. Unless noted, % is scaled to controls: 0 for no effect and ±100 for the full control effect; potency is read from the fitted curve at half-maximal effect.

SMILES	Tau ThT inhib	Tau fluor cs	TRb-SRC2 inh	Tau FP inhib	TexasRed fluor
CCN(CC)c1ccc(/C=N/N2CCN(c3ccccn3)CC2)cc1	1.3µM*	?	-6%	0%	2%
CCOc1cc(C2NC(=O)c3c(sc4c3CCN(C)C4)N2)ccc1OC(=O)c1ccccc1Cl (stereo unspecified)	?	-5%	5%	0%	-1%
CCN1C(=O)/C(=c2\sc3nc(=O)c(Cc4ccccc4)nn3c2=O)c2ccccc21	20µM*	-14%	2%	-17%	1%
N#CC1=C(N)SC(N)=C(C#N)C1c1ccoc1	22µM*	?	6%	?	0%
NC(=O)C1CCN(C2=C(NS(=O)(=O)c3ccc(Cl)cc3)C(=O)c3ccccc3C2=O)CC1	16µM*	?	-2%	?	-5%
COc1ccc([C@H]2OCC3C2CO[C@@H]3c2ccc(OC)c(OC)c2)cc1OC (stereo partly specified)	nt	nt	-3%	nt	-2%
C[Si](Cl)(Cl)[Si](C)(Cl)Cl	nt	nt	5%[201 µM]	nt	1%[201 µM]
CC(=O)Nc1cccc(-c2csc(Nc3ccc(C)cn3)n2)c1	?	14µM*[quencher]	-9%	14%	-7%
COc1ccc(NC(=O)CN(C)S(=O)(=O)c2ccc(C(=O)N3CCOCC3)s2)cc1	1%	0%	6%	-10%	-3%
COC(=O)c1c(-c2cccs2)csc1NC(=O)COc1ccc(C(C)C)cc1	28µM*	-17%	-7%	?	-21%
Cc1ccc2c(c1)N(C(=O)N1CCC(C(=O)NCCc3ccc(Cl)cc3)CC1)CC(C)O2 (stereo unspecified)	-4%	7.9µM*[quencher]	-6%	7%	0%
COc1ccccc1/C=C/c1nc(C#N)c(NCCc2ccccc2)o1	?	3.5µM*[quencher]	-6%	?	-4%
CCOC(=O)c1sc2nc3c(SCC(=O)O)cc(C(=O)c4cc(F)ccc4O)cn3c(=O)c2c1C	13µM*	-10%	30%	-9%	-22%
CC(C)CC(NC(=O)NC(CCC(=O)O)C(=O)O)C(=O)O (stereo unspecified)	nt	nt	5%	nt	-1%
CCOc1ccc(CNC(=O)Cn2ncc3c(=O)oc4ccc(C)cc4c32)cc1	0%	5%	1%	-7%	-2%
COc1ccc(C(=O)CSc2nnc(-c3ccco3)c(-c3ccco3)n2)cc1	14µM*	?	1%	?	-25%
COc1cc(/C=N/NC(=O)c2ccccc2)ccc1O	-16%	-2%	0%	2%	-2%
COc1ccc(CCNC(=O)c2cc3sccc3n2Cc2ccc(Cl)cc2)cc1OC	-16%	?	-7%	-5%	-1%
Cc1ccc(S(=O)(=O)NN2C(=O)/C(=C/c3cccn3C)SC2=S)cc1	10µM*	-10%	5%	-4%	-21%
CCOC(=O)c1c(C)oc2nc(C)nc(NCc3cccc(Cl)c3)c12	-14%	-3%	-3%	-4%	-4%
Cc1ccc(NC(=O)CCCCCCCCCCC2COCCO2)c(C)c1 (stereo unspecified)	5%	-4%	?	2%	0.025µM*[quencher]
CN=c1scc(C)n1/N=C/c1ccc(O)c(O)c1O	7.1µM*	?	-3%	25µM*	-17%
COc1ccc(C(=O)c2sc(Nc3cccc(OC)c3)c(C(=O)Nc3cccc(C)c3C)c2N)cc1	18µM*	?	-2%	-8%	-2%
CC(=O)Nc1ccc(S(=O)(=O)Oc2ccc(/C=C3\SC(N)=NC3=O)cc2)cc1	-17%	-13%	12%	25µM*	-3%
O=c1cc(-c2ccc([N+](=O)[O-])cc2)nc2cc(-c3ccc(F)cc3)[nH]n12	10µM*	?	4%	13%	0%
SMILES	Tau ThT inhib	Tau fluor cs	TRb-SRC2 inh	Tau FP inhib	TexasRed fluor
N#C/C(=N\Nc1ccc(Cl)cc1)C(=O)c1ccccc1	14µM*	?	-9%	10%	-4%
O=C1[C@H]2[C@H]3[C@H](O)[C@H](O)C/C(=N/OC[C@@H](O)COCc4ccco4)[C@@H]3CC[C@@H]2C(=O)N1c1cccc(Oc2ccccc2)c1	-9%[11.5 µM]	-10%[11.6 µM]	0%[11.2 µM]	-6%[11.6 µM]	-5%[11.2 µM]
COCCn1c(SCCCC(=O)c2ccc(Br)cc2)nnc1-c1ccncc1	-15%	-10%	-5%	10%	0%
CSCC[C@H](NC(=O)[C@H](CC(C)C)NC(=O)CNC(=O)[C@H](Cc1ccccc1)NC(=O)[C@H](Cc1ccccc1)NC(=O)[C@H](CCC(N)=O)NC(=O)[C@H](CCC(N)=O)NC(=O)[C@@H]1CCCN1C(=O)[C@H](CCCCN)NC(=O)[C@@H]1CCCN1C(=O)[C@@H](N)CCCN=C(N)N)C(N)=O	nt	nt	0%	nt	-34%
C#CCOc1ccc(-c2nnc(Nc3cccc(C)c3)c3ccccc23)cc1	?	?	9%	-12%	-2%
COc1cc(-c2oc3ccc(C)cc3c(=O)c2O)cc(OC)c1OC	?	-28%	1%	-7%	0%
CCN(CC)c1ccc(/C=N/NC(=O)c2ccccn2)cc1	10µM*	-29%	9%	0%	-2%
O=[N+]([O-])c1cccnc1N1CCC(c2cc(-c3ccc(Cl)cc3Cl)n[nH]2)CC1	13µM*	?	-7%	-9%	-4%
Cc1cc(Cl)ccc1NC(=O)CN1C(=O)COc2ccc(S(=O)(=O)Nc3ccccc3)cc21	18%	?	0%	?	-1%
CC(CNC(=O)C1CCN(C(=O)c2cc3sccc3n2C)CC1)c1ccccc1 (stereo unspecified)	-9%	-4%	0%	-1%	2%
O=C(O)c1ccc(-c2ccc(/C=C3\NC(=O)N(Cc4ccc(Cl)cc4)C3=O)o2)cc1Cl	28µM*	-26%	11%	?	-29%
O=C(O)c1ccc(N=Nc2c(O)[nH]c3ccccc23)cc1	16µM*	-10%	-10%	5%	-6%
N/N=C(\Cc1cscn1)c1ccc(O)cc1O	?	-28%	-5%	-2%	-3%
COc1ccc(NC(=O)c2ccc3c(=O)n4nc(Nc5ccccc5C)sc4nc3c2)cc1Cl	?	-17%	1%	-6%	0%
O=C(Nc1cccc(C(F)(F)F)c1)Nc1ccc2snnc2c1	13%	?	4%	18µM*	-2%
Cc1cc(Nc2sc(C(=O)c3ccc(F)cc3)c(N)c2C(=O)Nc2ccc(F)cc2)ccc1Cl	20µM*	10µM*[quencher]	13%	-12%	-1%
C/C(=C\C=C(C#N)C#N)c1cc(C#N)c(N)o1	13µM*	-15%	?	-10%	26%
Fc1ccc(-c2noc3ncnc(N4CCCCC4)c23)cc1	-5%	-13%	-24%	-7%	89µM*[quencher]
COc1ccc(C(=O)Oc2ccc(/C=N/NC(=O)c3ccccc3OC)cc2[N+](=O)[O-])cc1	?	-8%	12%	-14%	0%
